Measurements: PubChem BioAssay AID485313 (National Center for Advancing Translational Sciences (NCATS), 2010)
The whole screen tested about 320,000 compounds, of which about 7,600 (2.4%) were called active. Inconclusive results (about 3%) are left out. The call rests on the fitted dose curve; in most records, active means well fitted activation curve with a large enough effect; inconclusive means small, poorly fitted or top-dose-only effect; inactive means no such curve, though single readings can be large or run the other way. This excerpt belongs to a sample that is enriched for actives.

Assay: qHTS Assay for NPC1 Promoter Activators; further: nearly all actives have a fitted effect of over 60% in size;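 on activation: reporter is driven by a mutant NPC1 promoter; % of control where 0% means no effect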
Conditions: Huh7 NPC1 promoter luciferase reporter, 24 h; series mostly up to 9.22 µM
Summary of the method: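 In 1536-well qHTS, Huh7 cells harboring an NPC1 promoter–luciferase construct received compound for 24 h; activation was quantified by luminescence following luciferase reagent addition.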
Potency means the concentration at half of the fitted maximal effect.

Potency, active:
Cc1ccc(Nc2nc(-c3ccc(O)cc3O)cs2)nc1 2000 nM, CCCNC(=O)c1c(Cl)cnn1-c1ccc(C)cc1 2510 nM, C=CCNc1cnn(-c2ccc(C)cc2)c(=O)c1Cl 2820 nM, Cc1ccc(C(=O)Nc2nnc(-c3cccs3)s2)cc1C 4470 nM, c1cnc(Nc2nc(-c3ccc4ccccc4c3)cs2)nc1 282 nM, COc1ccc2[nH]cc(CCN3C(=O)c4ccc(C(=O)O)cc4C3=O)c2c1 3550 nM, c1ccc(Nc2nc(-c3ccncc3)cs2)nc1 2240 nM, Cc1cccc(-n2ncc3c(N4CCc5ccccc54)ncnc32)c1 1580 nM, O=C(Nc1ccc2c(c1)OCO2)C1CC(c2c(F)cccc2Cl)=NO1 (stereo not drawn) 3980 nM, Cc1cccc(NC(=O)Nc2ccc3c(c2)OCO3)n1 1780 nM, COc1ccc(C(=O)Cc2cnn(-c3ccccc3)c2)c(O)c1 2510 nM, COc1ccc(/C=N/Nc2ccccc2C(=O)O)cc1 89.1 nM, COc1cccc(OCCOc2cccc(/C=N/n3cnnc3)c2)c1 3980 nM, Cc1ccc(-n2ncc3c(Nc4cccc(C(=O)O)c4)ncnc32)cc1 794 nM, Cc1ccc(SCCSc2ncccn2)cc1 1260 nM

Potency, inactive:
CN(Cc1cccs1)C(=O)CN1C(=O)c2ccccc2S1(=O)=O, CC(=O)c1ccc(N2CCN(CC(O)c3ccccc3)CC2)cc1 (stereo not drawn), COn1c(-c2ccc(Cl)cc2Cl)nc2ncccc21, CCc1nc(Nc2ccc(NC(C)=O)cc2)c2oc3ccccc3c2n1, COc1ccc(C(=O)CSc2nc(C)cc(C)n2)cc1[N+](=O)[O-], CN(CC(=O)NC1CCN(Cc2ccccc2)CC1)S(=O)(=O)c1ccc(Cl)s1, CN=c1scc(-c2cc(OC)ccc2OC)n1/N=C/c1c(C)[nH]c2ccccc12, O=C(NCc1cccnc1)c1cn(-c2ccccc2)nc1-c1cccs1, COc1ccc(C(=O)COC(=O)c2ccc([N+](=O)[O-])s2)cc1OC, CC(=O)c1ccc(NC(=O)CSC(=S)N2CCCC2)cc1, O=S(=O)(c1cccc(S(=O)(=O)N2CCC(n3nnc4ccccc43)CC2)c1)N1CCCCC1, COc1cc(OC)cc(C(=O)NCC(=O)N2CCCCCCC2)c1, COc1ccc(S(=O)(=O)N(C)C)cc1NC(=O)CSc1ncccn1, CSc1ccccc1OCc1cc(C(=O)N(C)CCc2c(C)n[nH]c2C)no1, Cc1ccc(S(=O)(=O)NCCC(=O)NCc2ccc(Cl)cc2)cc1C, NC(=O)c1cc2ccccc2o/c1=N/NC(=O)c1cccc(F)c1, CCN(CC)CCN1C(=O)C(=O)/C(=C(/O)c2ccc(OC)c(OC)c2)C1c1ccccn1 (stereo not drawn), COc1cccc(C(=O)Nc2ccc(N3CCN(C(=O)c4ccco4)CC3)cc2)c1, CCCCc1ccc(NC(=O)CN2C(=O)NC(Cc3ccccc3)C2=O)cc1 (stereo not drawn), CC(=O)c1ccc2c(c1)OCCOCCOc1ccc(C(C)=O)cc1OCCOCCO2, Cc1ccc(NC(=O)CCCNC(=O)c2ccc(Cl)cc2)cc1S(=O)(=O)N1CCCCC1, COc1ccc(C(=O)OCC(=O)N2CC(=O)Nc3ccccc32)cc1Br, CC(C)Nc1nnc(SCC(=O)c2c[nH]c3ccccc23)s1, COc1ccccc1NC(=O)COC(=O)COc1ccccc1F, COc1ccccc1OCC(=O)OCc1cc(-c2ccco2)on1, Cc1cccc(Nc2nnc(SCC(=O)c3c(N)n(C4CC4)c(=O)[nH]c3=O)s2)c1C, O=C(Nc1ccccn1)C1CCN(S(=O)(=O)c2ccc3c(c2)OCCO3)CC1, COc1ccc(Cc2nnc(N/N=C/c3ccccc3O)[nH]c2=O)cc1OC, CC(C)CN(C(=O)CSc1ncnc2sccc12)C1CCS(=O)(=O)C1 (stereo not drawn), Cn1c(N)c(C(=O)COC(=O)COc2ccc(Cl)cc2)c(=O)n(C)c1=O, COc1cccc(NC(=O)CN(C)C(=O)CSC(=S)N2CCCC2)c1, Cc1cccc(-c2nc3ccc(C(=O)NCCN4CCN(C)CC4)cc3nc2-c2cccc(C)c2)c1, COc1cccc(NC(=O)CN(C)C(=O)/C=C/c2cn(-c3ccccc3)nc2-c2cccs2)c1, C/C(N)=C(/C#N)C(=O)COC(=O)CNS(=O)(=O)c1ccc(C)cc1, O=C(Cc1cccs1)Nc1nnc(C2CC2)s1, O=C(N/N=C/c1cccc(OCc2ccccc2)c1)c1ccc(Br)o1, O=C(NCCc1ccc(C(F)(F)F)cc1)c1ccc2c(c1)OCO2, O=C(NCc1ccncc1)c1cccc(NS(=O)(=O)c2ccc(F)c(F)c2)c1, Cc1ccc(S(=O)(=O)NCC(=O)Nc2ccc3c(c2)OCCO3)cc1, Cc1ccc(S(=O)(=O)N(C)C)cc1NC(=O)CN1c2cccc3cccc(c23)S1(=O)=O, CCOC(=O)c1sc(NC(=O)C2CSC3(C)CCC(=O)N23)nc1C (stereo not drawn), CN(Cc1cccnc1)C(=O)c1cc(COc2ccc3ncccc3c2)on1, Cc1nc(C)c(-c2csc(NCCc3ccccc3)n2)s1, O=c1c2ccccc2nc2n1C(CSc1ccc(Cl)cc1)CN2 (stereo not drawn), COc1ccc(-c2c(-c3cc(OC)cc(OC)c3)n(C)c3ccc(-c4ccn[nH]4)cc23)cc1, Cc1ccccc1-c1nnn(CC(=O)c2ccc(S(=O)(=O)N3CCCC3)cc2)n1, COC(=O)CNS(=O)(=O)c1ccc(OC)cc1, C=C(C)CNc1cc(S(=O)(=O)N2CCOCC2)ccc1Oc1ccccc1, CC1(C)CC(=O)C=C(c2ccc3ncccc3c2)C1, O=C(O)/C=C/c1ccc2c(c1)OCCO2, CCN(c1cccc(C)c1)S(=O)(=O)c1ccc(-c2coc(C)n2)cc1, Cc1ccc(OCC(=O)Nc2ccccc2C(=O)NC2CC2)cc1, COc1cc(NC(=O)c2cccs2)ccc1NC(=O)c1ccccc1Cl, COCCn1c(C)cc(C(=O)CSc2nnc(C3CC3)n2C2CC2)c1C, NS(=O)(=O)c1ccc(CNC(=O)c2cccc(S(=O)(=O)N3CCc4ccccc43)c2)cc1, O=C(c1ccc(Br)o1)N(c1ccccn1)C1CCCCC1, CCC(=O)Nc1ccc(C(=O)Nc2cc(C)on2)cc1, O=C(Nc1ccc(NC(=O)c2cccs2)cc1)c1ccc2ccccc2c1, CC(=O)c1cc2c(cc1N)OCO2, COc1ccccc1-c1sc2ccccc2c1-c1ccc(C(C)=O)cc1, COc1cccc(CNC(=O)COC(=O)CN2C(=O)NC3(CCCCC3C)C2=O)c1 (stereo not drawn)

activation, inactive:
COc1ccc2c3c(c(=O)oc2c1)C1O[C@](CCCCN2C(=O)c4ccccc4C2=O)(Cc2c1ccc1ccccc21)O3 -3.07% [at 1.84 µM], O=C(NCC1CCCO1)c1cc2c(s1)CCCC2 (stereo not drawn) 12.7% [at 1.84 µM]
